# An excerpt weighted towards active compounds, which were near 2% of everything screened.
# HTT cytoprotect = qHTS Multiplex Assay to Identify Dual Action Probes in a Cell Model of Huntington: Cytoprotection (ATP). PC12 HTT-Q103 induced, cytoprotection, ATP luminescence, 40 h. Potency, µM (top dose mostly 56.4 µM), inactives show cytoprotection (ATP increase), usual class: activators. 0.14% of 230,000 active. AID 1471, 2008; also: potency is read from the fitted curve at half-maximal effect; % of control where 0% means no effect; nearly all actives have a fitted effect of over 45% in size
#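 Stable PC12 Q103-GFP cells in serum-supplemented, phenol red-free DMEM; induction by tebufenozide at 100 nM final; compound dose series; cell viability quantified luminescently from ATP.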
# TR SRC2 fluor cs = Total Fluorescence Counterscreen for Inhibitors of the Interaction of Thyroid Hormone Receptor and Steroid Receptor Coregulator 2; 0.29% of 280,000 active; Potency, µM (highest dose often 106 µM), without a hit: at the highest dose fluorescence change, negative = quenching; AID 1479, 2009; TRb/SRC2 Texas Red total fluorescence interference; active = well fitted curve in either direction with a large enough effect; inconclusive = small, poorly fitted or top-dose-only effect; also: potency is read from the fitted curve at half-maximal effect; % is scaled to controls: 0 for no effect and ±100 for the full control effect
#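 Human TRβ ligand-binding domain (0.6 uM) and Texas Red SRC2 peptide (20 nM) in Tris buffer with 1 uM T3 and 5% DMSO were incubated with pinned compound for 5 hr at ambient temperature. Total fluorescence was computed as S + 2P (555/632 nm).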
# HttQ103 aggreg = qHTS Multiplex Assay to Identify Dual Action Probes in a Cell Model of Huntington: Aggregate Formation (GFP); PC12 HttQ103-GFP aggregates, Acumen cytometry, 40 h; Potency, µM (highest dose often 46.1 µM), inactives show at the top dose activity change, negative = inhibition, most hits filed as inhibitors; 1.1% of 220,000 active; also: potency is read from the fitted curve at half-maximal effect; % is scaled to controls: 0 for no effect and ±100 for the full control effect; nearly all actives have a fitted effect of over 60% in size
#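 PC12/HTTQ103-GFP, ecdysone-inducible; teb 100 nM; cpd qHTS titration; GFP aggregates read on laser cytometer, Ex 488/Em 500-530 nm.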
# TRb-SRC2 inh = qHTS for Inhibitors of the Interaction of Thyroid Hormone Receptor and Steroid Receptor Coregulator 2; TRbeta-SRC2 peptide binding, fluorescence polarization; receptor liganded with 1 µM T3; Potency, µM (highest dose often 106 µM), without a hit: at the top dose activity change, negative = inhibition, hits mostly inhibitors; 0.065% of 280,000 active; AID 1469, 2008;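 also: potency is read from the fitted curve at half-maximal effect; plate controls were bound peptide for no effect and peptide without receptor for full effect; nearly all actives have a fitted effect of over 50% in size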
# Target sequence (P10828 whole entry, looked up): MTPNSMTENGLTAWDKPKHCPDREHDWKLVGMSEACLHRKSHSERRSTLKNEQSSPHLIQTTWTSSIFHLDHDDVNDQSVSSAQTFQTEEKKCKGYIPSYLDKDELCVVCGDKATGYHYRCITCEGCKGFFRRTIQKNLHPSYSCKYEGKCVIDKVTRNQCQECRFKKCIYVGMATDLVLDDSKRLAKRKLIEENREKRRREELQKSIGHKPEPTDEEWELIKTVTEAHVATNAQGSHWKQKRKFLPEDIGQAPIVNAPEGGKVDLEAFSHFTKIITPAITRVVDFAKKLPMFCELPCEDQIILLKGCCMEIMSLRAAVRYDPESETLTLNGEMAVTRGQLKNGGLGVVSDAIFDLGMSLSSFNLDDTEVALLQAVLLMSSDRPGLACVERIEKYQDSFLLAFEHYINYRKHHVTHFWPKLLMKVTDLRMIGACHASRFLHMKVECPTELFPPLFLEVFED
#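 Fluorescence polarization of 20 nM Texas Red SRC2 peptide (20-aa NR interaction domain) bound to 0.6 uM human TRb ligand-binding domain, with 1 uM T3, after 5 hr at ambient temperature; inhibition seen as decreased polarization.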
# FBPA coupling cs = qHTS Assay for Inhibitors of Fructose-1,6-bisphosphate Aldolase from Giardia Lamblia: Coupling assay counterscreen; coupling enzyme system counterscreen, AmpLite Red fluorescence; activity change, negative = inhibition, % at 58.2 µM, hits read low; 0.67% of 290,000 active; in the data active = activity change below about -30%; also: % is scaled to controls: 0 for no effect and ±100 for the full control effect
#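 Fluorescence at 525 nm excitation and 598 nm emission measured inhibition of the coupled detection system without aldolase. Compounds (at 57.5 uM final) were preincubated 10 min at room temperature with coupling enzyme reagent before a 20 min substrate/AmpLite Red step.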
# JMJD2E inh = qHTS Assay for Inhibitors of Human Jumonji Domain Containing 2E (JMJD2E); Lysine-specific demethylase 4E (Homo sapiens), B2RXH2; JMJD2E catalytic domain, FDH-coupled NADH fluorescence (FDH is formaldehyde dehydrogenase); Potency, µM (highest dose often 57.1 µM), for inactives: at the highest dose activity change, negative = inhibition, most hits filed as inhibitors; 1.6% of 230,000 active; active = well fitted inhibition curve with a large enough effect, not every such curve was filed as active; inconclusive = small, poorly fitted or top-dose-only effect, or another doubt; inactive = no such curve, though single readings can be large or run the other way;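 also: potency is read from the fitted curve at half-maximal effect; 0% = wells with enzyme and -100% = buffer wells without enzyme; nearly all actives have a fitted effect of over 50% in size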
# Target sequence (B2RXH2 1-337 limits assumed): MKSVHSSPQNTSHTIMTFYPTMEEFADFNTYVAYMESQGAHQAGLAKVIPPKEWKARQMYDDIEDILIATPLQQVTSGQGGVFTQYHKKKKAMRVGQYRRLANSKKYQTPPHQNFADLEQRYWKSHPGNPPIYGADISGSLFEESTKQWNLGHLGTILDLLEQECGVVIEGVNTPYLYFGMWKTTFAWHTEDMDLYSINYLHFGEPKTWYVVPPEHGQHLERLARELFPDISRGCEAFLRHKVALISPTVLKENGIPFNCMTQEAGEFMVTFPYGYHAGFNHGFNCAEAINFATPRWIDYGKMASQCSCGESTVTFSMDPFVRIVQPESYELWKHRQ
# An asterisk follows results filed as active; ? = inconclusive; . = no result shown; ! = a repeat was not active; [ ] = another dose, or the depositor's remark. Unless noted, calls follow the shape of the dose curve; as a rule, active = well fitted curve in the direction sought with a large enough effect; inconclusive = small, poorly fitted or top-dose-only effect, or another doubt; inactive = no such curve, though single readings can be large; an effect the other way counts as inactive or inconclusive.
SMILES,HTT cytoprotect,TR SRC2 fluor cs,HttQ103 aggreg,TRb-SRC2 inh,FBPA coupling cs,JMJD2E inh
O=C(c1ccncc1)N1CCC[C@@]2(CCN(C(c3ccccc3)c3ccccc3)C2)C1,-2.6%,.,.,.,1.7,.
CNC(=O)C1(C)C=CCN1C(=O)OC (centres undefined),-5.6%,0.7%,.,10.1%,3.4,0.6%
O=C(c1ccc(Cl)cc1)c1coc2ccc(O)cc12,-39.8%,-0.4%,0.631µM*,6.1%,1.3,1.4%
Brc1ccc2[nH]c3c(N4CCc5ccccc5C4)ncnc3c2c1,-38.9%,0.7%,?,12.3%,2.7,3.55µM*
Cc1cccc(-n2c(C)nc3cc(C(=O)NCCC4=CCCCC4)ccc32)c1,.,-1.3%,.,5.0%,.,.
Cc1occc1C(=O)Nc1cccnc1,0.4%[0.074 µM],-0.9%,22.4µM*,7.2%,-1.8,1.8%
Cc1cc(SCC(=O)N/N=C/c2ccco2)nc2ccccc12,12.0%[10 µM],0.6%,7.1%[9.22 µM],-3.6%,-32.0*,-10.4%
CC(=O)N1c2ccc(S(=O)(=O)NCc3ccccc3Cl)cc2CC1C (centres undefined),.,-0.2%,.,2.7%,2.5,.
COc1ccc(NC(=O)CSC2=Nc3ccccc3C3=NC(CCC(=O)NCc4cccs4)C(=O)N23)cc1 (centres undefined),.,-2.8%,.,0.6%,.,.
Cc1c(CCNC(=O)c2c(F)cccc2F)sc2nc(-c3ccc(F)cc3)nn12,.,-1.3%,.,-0.7%,.,.
Cc1cccc(N2CCN(CCNC(=O)C3COc4ccccc4C3)CC2)c1C (centres undefined),.,2.6%,.,3.9%,.,.
CCCc1[nH]nc2c1C(c1cn[nH]c1-c1ccc(F)cc1)C(C#N)=C(N)O2 (centres undefined),-0.2%[1.9 µM],?,11.2µM*,-9.3%,-23.3,6.2%
O=C(CSc1nc2ccccc2n1CC(=O)Nc1ccc(F)cc1F)Nc1ccc(F)cc1,.,-1.5%,.,6.1%,.,.
COc1cccc2c1C(CO)N1C(C#N)C3CC(C(=O)O)C(C1C2)N3C (centres undefined),-54.7%[10 µM],-0.3%,1.12µM*,-5.7%,-2.6,-5.3%
O=C(c1ccccc1Cl)n1nc(-c2cccnc2)nc1NCc1ccc(F)cc1,.,2.7%,.,-6.0%,.,.
Cc1ccc(CNC(=O)c2cc3c(=O)n(Cc4ccco4)ccc3nc2C)cc1,.,-18.8%,.,5.3%,.,.
Cc1ccc(NCc2ccccc2O)cc1,-17.7%,0.5%,-2.9%,-14.3%,-0.7,3.1%
O=C(Nc1ccccc1C(=O)O)c1ccc(NC(=O)c2ccc(Br)o2)cc1,2.24µM*,-5.1%,10.2%[1.84 µM],-6.1%,-9.1,1.2%
CC(=O)CCc1c(C)c2cccc(C)c2[nH]c1=O,-11.8%,-1.2%,15.0%[9.22 µM],-8.7%,0.1,?
N#CC1=C(N)Oc2cc(O)ccc2C1c1ccccc1 (centres undefined),-1.0%,-0.9%,-10.4%,-3.6%,-0.3,-0.6%
Cc1cccc(C(C)C)c1NC(=O)COC(=O)Cc1ccsc1,-9.2%[10 µM],1.2%,-14.6%,-7.2%,-0.3,3.5%
O=C(NC1CCCc2ccccc21)C1CCN(c2c3c(nc4ncnn24)CCC3)CC1 (centres undefined),5.4%,-0.5%,-17.0%,-7.6%,-0.1,-9.5%
O=C(COCc1cc(-c2ccco2)on1)Nc1ccc(OC(F)(F)F)cc1,.,?,.,1.5%,.,.
Cc1ccccc1-c1ccnc2c(-c3ccc(F)cc3)c(C)nn12,.,11.2µM*[quencher],.,-17.3%,.,.
O=C(Nc1cccc(Cl)c1)c1cc(-c2ccc3c(c2)OCCO3)on1,.,10µM*[quencher],.,-10.3%,.,.
SMILES,HTT cytoprotect,TR SRC2 fluor cs,HttQ103 aggreg,TRb-SRC2 inh,FBPA coupling cs,JMJD2E inh
Cc1ccc(OC(=O)c2snnc2C)cc1C,.,8.9%,.,-6.6%,.,.
N#CC(C#N)=C1C=CC=CN1/C(=C\c1ccco1)C(=O)c1ccc(-c2ccccc2)cc1,4.4%[10 µM],4.0%,7.08µM*,3.9%,1.1,-7.6%
COC(=O)CCC(=O)OC1(C)C(=O)C=C2C=C(C3CC3)N(CCc3c[nH]c4ccccc34)C=C2C1=O (centres undefined),-0.8%[10 µM],1.5%[11.2 µM],1.8%[9.22 µM],4.2%[11.2 µM],-40.4*!,?
COc1ccc(Nc2cc(C(=O)NCCCN(C)Cc3ccccc3)c3ccccc3n2)cc1OC,.,-3.3%,.,0.8%,.,.
O=C(On1c(-c2ccccc2)nc2ccccc2c1=O)c1ccco1,-23.4%,-2.0%,-8.9%,-9.3%,-3.2,20µM*
O=C(Nc1cccn(Cc2c(F)cccc2Cl)c1=O)NC1CCCCC1,-39.2%[10 µM],5.5%,-0.8%[9.22 µM],1.4%,-35.2*,?
COc1ccc(/C=N/NC(=O)c2ccc(CSc3nc(C)cc(C)n3)cc2)cc1O,-18.7%[10 µM],1.3%,26.2%,-3.9%,-13.3,-0.2%
NC(=NCCCCCCN=C(N)/N=C(\N)Nc1ccc(Cl)cc1)/N=C(\N)Nc1ccc(Cl)cc1,-98.0%,-1.4%[201 µM],14.1µM*,9.4%[201 µM],-1.2,-16.4%
COc1ccccc1CN1C(=O)C(=O)c2cccc(C)c21,.,0.6%,.,-2.6%,.,.
CC(C)Oc1ccc(CNC(=O)c2ccc(NC(=O)c3nsc4ccccc34)cc2)cc1,.,0.8%,.,2.6%,.,.
COc1ccc(CCN2C(=O)CC(N3CCOCC3)C2=O)cc1 (centres undefined),1.26µM*,-2.1%,-1.5%,-12.9%,0.4,2.5%
Cc1cccc(Nc2n[nH]c(=S)s2)c1C,-19.9%,-0.3%,21.9%,-10.6%,4.4,12.6µM*
O=C(Cn1c(=O)n(Cc2ccc3c(c2)OCO3)c(=O)c2oc3ccccc3c21)Nc1ccccc1F,.,0.2%,.,-1.7%,.,.
CN[C@@H]1[C@H](O[C@@H]2O[C@H](C)[C@@](O)(CO)[C@H]2O[C@H]2[C@H](O)[C@H](O)[C@H](N=C(N)N)[C@@H](O)[C@@H]2N=C(N)N)O[C@@H](CO)[C@H](O)[C@H]1O,-48.1%,-2.0%,.,1.6%,0.1,.
CCOC(=S)SSC(=S)OCC,25.0%,1.0%,-7.0%,1.7%,.,.
N/C(Cc1cccc2ccccc12)=N\OC(=O)Cc1cccs1,-1.3%[0.074 µM],1.2%,-6.4%,-3.3%,-39.6*,3.6%
CN(C)CCCN=C(N)N,-4.4%[10 µM],.,.,.,.,.
CCOC(=O)c1nc2ccccc2c(=O)[nH]1,6.4%[10 µM],0.3%,0.0%[9.22 µM],4.4%,-1.3,9.7%
CC1=C2C(=COC(C)C2C)C(=O)C(C(=O)O)=C1O (centres undefined),3.3%,-0.4%,.,4.5%,-35.5*,-26.2%
